Test results reported in PubChem BioAssay AID624330 (Southern Research Specialized Biocontainment Screening …, 2012).
The campaign covered roughly 340,000 compounds. About 2,100 (0.62%) were called active.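 Rule for the calls: active = first-screen hits whose inhibition reached a set limit at any dose in the follow-up dose series; inconclusive = inhibition above the set first-screen limit but never retested; inactive = the rest.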 A selection follows. Results with a measured potency or affinity are listed apart.

target: Rac GTPase-activating protein 1 (Homo sapiens) (UniProt Q9H0H5); test: blockers of MgcRacGAP-driven Rac1 GTP hydrolysis – biochemical, ADP Hunter fluorescence, primary and confirmatory, confirmation (AID 624330); details: MgcRacGAP-stimulated Rac1 GTP hydrolysis, at 30 µM, active compounds read high, GST-tagged Rac1 F28L mutant substrate;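 note: fluorescence reports GDP produced by GAP-driven GTP hydrolysis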
Sequence (Q9H0H5 whole entry, looked up): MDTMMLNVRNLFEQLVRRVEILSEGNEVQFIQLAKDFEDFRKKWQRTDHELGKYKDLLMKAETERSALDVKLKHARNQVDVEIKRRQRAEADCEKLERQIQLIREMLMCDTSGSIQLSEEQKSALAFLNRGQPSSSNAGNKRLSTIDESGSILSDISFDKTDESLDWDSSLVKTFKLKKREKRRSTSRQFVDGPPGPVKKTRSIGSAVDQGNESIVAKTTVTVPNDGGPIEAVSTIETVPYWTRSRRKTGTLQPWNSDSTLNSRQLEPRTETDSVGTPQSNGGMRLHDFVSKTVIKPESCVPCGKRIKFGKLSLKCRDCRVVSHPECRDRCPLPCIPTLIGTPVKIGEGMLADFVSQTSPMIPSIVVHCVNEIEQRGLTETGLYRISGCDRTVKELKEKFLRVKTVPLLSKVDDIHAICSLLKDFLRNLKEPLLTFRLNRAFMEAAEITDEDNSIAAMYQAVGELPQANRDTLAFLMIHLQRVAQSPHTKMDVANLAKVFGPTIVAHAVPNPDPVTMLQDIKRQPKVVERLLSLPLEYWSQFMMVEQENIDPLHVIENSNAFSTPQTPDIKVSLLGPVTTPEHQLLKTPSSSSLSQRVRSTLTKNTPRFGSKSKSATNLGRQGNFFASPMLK

inhibition, inactive:
O=C(C[C@H]1C(=O)N(CCc2ccccc2)C[C@@H]1Cc1ccccc1)Nc1ccc(Br)cc1 12.8%
C[C@H]1c2cccc(O)c2C(O)=C2C(=O)C3(O)C(O)=C(C(N)=O)C(=O)[C@@H](N(C)C)[C@@H]3[C@@H](O)[C@@H]21 (stereo partly specified) 1.02%
CN(C)c1ccc(O)c2c1CC1CC3[C@@H](N(C)C)C(=O)C(C(N)=O)C(=O)[C@]3(O)C(=O)C1C2=O (stereo partly specified) 15.3%
C[C@H]1c2cccc(O)c2C(O)=C2C(=O)[C@]3(O)C(O)=C(C(N)=O)C(=O)[C@@H](N(C)C)[C@@H]3[C@@H](O)[C@@H]21 8.18%
C[C@H]1c2cccc(O)c2C(O)=C2C(=O)[C@]3(O)C(O)=C(C(N)=O)C(=O)[C@@H](N(C)C)C3[C@@H](O)C21 (stereo partly specified) 2.79%
C=C1c2cccc(O)c2C(=O)C2C(=O)[C@]3(O)C(=O)C(C(N)=O)C(=O)[C@@H](N(C)C)[C@@H]3[C@@H](O)[C@H]12 (stereo partly specified) 73.9%
CN(C)c1ccc(O)c2c1CC1CC3C(N(C)C)C(=O)C(C(N)=O)=C(O)[C@@]3(O)C(=O)C1=C2O (stereo partly specified) 9.88%
CC(=O)Nc1ccc(-c2csc(NCCc3ccccc3)n2)cc1 9.25%
O=C1CN(C(=O)COC(=O)Cc2ccccc2F)c2ccccc2N1 3.02%
Nc1cc(S(=O)(=O)Nc2ccccc2Cl)ccc1N1CCCC1 11.5%
O=C(O)CSc1nnc(CNc2cccc(C(F)(F)F)c2)n1Cc1ccco1 10.8%
COC(=O)CCC(=O)NNC(=O)CCC(=O)Nc1cccc(Cl)c1C 8.78%
COc1ccc(OC)c(-c2csc(NC(=O)CSc3ccc(Br)cc3)n2)c1 5.11%
CCn1c(=O)n(CC)c2cc(N3CCCC3)c(NC(=O)c3ccc(F)cc3)cc21 17%
CCn1c(=O)n(CC)c2cc(N3CCCC3)c(NC(=O)c3cccc(C)c3)cc21 11.6%
COc1cccc(C(=O)Nc2cc3c(cc2N2CCOCC2)n(C)c(=O)n3C)c1 -34.3%
CCn1c(=O)n(CC)c2cc(N3CCCC3)c(NC(=O)c3cccc(OC)c3)cc21 8.3%
O=C(NCC(c1ccco1)N1CCCCC1)c1cccnc1 (stereo unspecified) 0.38%
C/C(N)=C(/C#N)C(=O)CSc1nc2ccccc2n1CC(C)C 8.8%
NC(=S)N=Nc1c(O)n(CC(=O)Nc2ccccc2)c2ccccc12 -6.62%
COc1ccc(C(=O)Nc2c(N)nc(SCC(=O)N3CCC(C)CC3)[nH]c2=O)cc1 6.29%
N#Cc1ccsc1NC(=O)C1=COCCO1 10.4%
CN(C)c1ccc(C(=O)NCC2CCCO2)cc1 (stereo unspecified) -9.43%
CN(C)c1ccc(CNCC2CCCO2)cc1 (stereo unspecified) -6.93%
CN(CC(=O)Nc1cccc(S(=O)(=O)N2CCOCC2)c1)CC(=O)Nc1ccc(Cl)c(C(F)(F)F)c1 6.95%
C/C(=N\O)C(C)(C)Nc1ccc(Cl)cc1 11.3%
CC(C)C(CO)NC(=O)CC(=O)NC(CO)C(C)C (stereo unspecified) 5.27%
CC1CCCC(C)N1/N=C/c1ccc(N(C)C)cc1 (stereo unspecified) 9.58%
CN(C)c1ccc(C=NN2CCCCCC2)cc1 -2.87%
Cc1ccc(C(=O)N2CCN(c3ccc(N4CCOCC4)nn3)CC2)cc1C 5.24%
CCOC(=O)c1c(NC(N)=O)sc(C)c1C 1.42%
CCOC(=O)Nc1sc(C)c(C)c1C(=O)OCC -8.16%
O=c1[nH]c2ccccc2n2c(-c3ccncc3)nnc12 6.75%
O=c1[nH]c2ccccc2n2c(C(F)(F)F)nnc12 5.97%
COC(=O)c1ccc(NC(=O)c2ccc3nc(C)sc3c2)cc1 -0.39%
O=C(Nc1ccc(Cl)cc1)c1ccc2nsnc2c1 -0.42%
COC(=O)c1ccc(NC(=O)c2ccc3nsnc3c2)cc1 2.71%
CC(=O)c1ccc(NC(=O)c2ccc3nc(C)sc3c2)cc1 5.73%
O=C(/C=C/c1ccc(Cl)c(Cl)c1)NCCCn1ccnc1 7.08%
CN1c2ccc(Cl)cc2C(=O)NC1c1ccc([N+](=O)[O-])s1 (stereo unspecified) 11.4%
Cc1cccn2c(=O)c(C=NCc3ccccc3)c(NCCO)nc12 7.69%
C#CCOCCOCCOCCNc1nc(N2CCN(C(=O)[C@H](CCCCN)n3cc(C(N)CC(C)C)nn3)CC2)nc(N2CCN(C(=O)[C@H](CCC(=O)O)n3cc(C(N)[C@H](C)CC)nn3)CC2)n1 (stereo partly specified) 13.4%
C#CCOCCOCCOCCNc1nc(N2CCN(C(=O)[C@H]([C@@H](C)CC)n3cc([C@@H](N)CC(C)C)nn3)CC2)nc(N2CCN(C(=O)[C@H](CCCCN)n3cc([C@@H](N)C(C)CC)nn3)CC2)n1 (stereo partly specified) 19.8%
C#CCOCCOCCOCCNc1nc(N2CCOCC2)nc(N2CCN(C(=O)[C@H](CCCCN)n3cc([C@@H](N)CC(C)C)nn3)CC2)n1 11.6%
C#CCOCCOCCOCCNc1nc(N2CCN(C(=O)[C@H](CCCCN)n3cc([C@@H](N)CO)nn3)CC2)nc(N2CCN(C(=O)[C@H](CCCCN)n3cc([C@@H](N)CC(C)C)nn3)CC2)n1 19.8%
C#CCOCCOCCOCCNc1nc(N2CCN(C(=O)C(Cc3cc4ccccc4[nH]3)n3cc(C(N)C(C)CC)nn3)CC2)nc(N2CCN(C(=O)C(Cc3cc4ccccc4[nH]3)n3cc(C(N)C(C)CC)nn3)CC2)n1 (stereo unspecified) 4.22%
C#CCOCCOCCOCCNc1nc(N2CCOCC2)nc(N2CCN(C(=O)[C@H](Cc3cc4ccccc4[nH]3)n3cc([C@@H](N)C(C)CC)nn3)CC2)n1 (stereo partly specified) 13.4%
CC(OC(=O)c1cc(=O)[nH]c2ccccc12)C(=O)N1C(C)CCCC1C (stereo unspecified) 3.29%
COc1ccccc1Nc1nnc(SCc2cc(=O)n3cc(C)ccc3n2)s1 10.9%
Cc1cc(C)n2nc(SCc3nc4ccccc4[nH]3)nc2n1 3.82%
C/C=C\C=C/C(=O)Nc1cccc(C2=NOC3(C2)C[C@@H](C(N)=O)N(C(=O)COc2ccc(Cl)cc2)C3)c1 (stereo partly specified) 7.01%
O=C(c1sc2ccccc2c1Cl)N1CCN(c2ncccn2)CC1 5.52%
Cc1nc(Nc2nc(CSc3ccc(Cl)cc3)cc(=O)[nH]2)nc2ccccc12 4.96%
O=C(COC(=O)C1CC(=O)N(c2ccccc2)C1)c1ccccc1 (stereo unspecified) 4.11%
O=C(CCCN1C(=O)/C(=C/c2ccccc2Cl)SC1=S)NCCCN1CCOCC1 12.8%
O=C1C(=Cc2ccccc2O)SC(=S)N1CCCN1CCOCC1 14.5%
CCN(CC)C(=S)Nc1ccc2nc3n(c(=O)c2c1)CCCCC3 3.47%
O=C(Nc1ccccn1)c1cc2ccccc2cc1O 6.04%
O=C(O)c1ccccc1C(=O)Nc1ccccn1 3.57%
OCCSc1c(F)c(SCCO)c(SCCO)c(F)c1SCCO -1.8%
Cn1c(=O)[nH]c(=O)c2c1nc(NCCc1ccccc1)n2CC(O)COc1ccccc1 (stereo unspecified) 4.54%
CCOC(=O)C1(CCOC)CCN(C/C=C/c2ccccc2OC)CC1 5.1%
COc1ccc(Br)cc1/C=N/NC(=O)CNC(=O)c1cccnc1 -12.5%
O=C(CNC(=O)c1ccncc1)N/N=C/c1cc(Br)ccc1O 3.51%
O=C(CNC(=O)c1ccco1)N/N=C/c1ccccc1[N+](=O)[O-] 16.6%
O=C(N/N=C/c1ccc(O)cc1O)c1ccncc1 31.7%
COc1cccc(/C=N/NC(=O)CNC(=O)c2cccs2)c1O 9.63%
COc1cccc(/C=N/NC(=O)CNC(=O)c2cccnc2)c1O 5.08%
O=C(CNC(=O)c1cccs1)N/N=C/c1ccccc1[N+](=O)[O-] 3.27%
O=C(CNC(=O)c1ccco1)N/N=C/c1cc(Br)ccc1O 5.36%
O=C1OC(COc2ccc(Br)cc2)CN1c1ccccc1 (stereo unspecified) 0.77%
Cc1ccc(OCc2nnc(SC(C)C(=O)O)n2Cc2ccccc2)cc1 (stereo unspecified) -1.5%
O=C(COC(=O)[C@@H]1CC(O)CN1S(=O)(=O)c1ccc2c(c1)OCCO2)Nc1ccccc1F (stereo partly specified) 1.86%
O=C(c1ccc(Cl)nc1)N1CCN(C/C=C/c2ccccc2)CC1 10.5%
O=C(CN1C(=O)NC2(CCc3ccccc32)C1=O)c1c[nH]c2ccccc12 (stereo unspecified) -3.1%
CN1CCN(C(c2cccc(Cl)c2)c2ccccc2Cl)CC1 (stereo unspecified) 7.6%
CC1(C)C(=O)N(c2ccccc2)C1c1ccccc1O (stereo unspecified) 3.93%
O=C(COc1ccccc1)NCC(=O)N/N=C/c1ccccc1 5.67%
Oc1ccc(C=NNC(=S)Nc2cccnc2)nc1 7.4%
O=C(CCCCCNC(=O)c1ccccc1)N/N=C/c1ccccc1O 3.53%
Cc1cccc(OCC(=O)NCC(=O)N/N=C/c2ccc(O)cc2O)c1 18.5%
O=C(CCCCCNC(=O)c1ccccc1)N/N=C/c1ccc(F)cc1 6.47%
Oc1ccc(/C=N/NC(=S)Nc2cccnc2)c(O)c1O -102%
FC(F)(F)c1cnc(COc2ccc(Cl)cc2Cl)c(Cl)c1 7.97%
COc1ccccc1-c1cc(C(=O)NCc2ccco2)no1 11.6%
CCN(C[C@H]1N[C@@](C)(C(=O)OC)[C@H]2C(=O)N(C)C(=O)[C@@H]12)C(=O)Nc1ccc(C(F)(F)F)cc1 4.98%
